The campaign covered roughly 340,000 compounds. About 6,900 (2%) were called active. No stated cut-off is given here; in the data, active means inhibition above about 30%; inactive means below that, where a call was filed. Shown is part of a subset that was picked to be rich in actives.
Target: D(2) dopamine receptor (Homo sapiens) (UniProt P14416)
Assay: HTS Assay for Allosteric Antagonists of the Human D2 Dopamine Receptor: Primary Screen for Antagonists; further: 0% is about no effect
Conditions: HEK293 TREx D2 cells, calcium flux, dopamine EC80; at 10 µM; stronger effect = higher value
Summary of the method: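 Calcium mobilization kinetics were recorded at 1 s intervals in tetracycline-induced HEK293 T-REx D2 cells, first for 180 s after compound addition and then 180 s after EC80 dopamine.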

Chain of D(2) dopamine receptor (Homo sapiens) (P14416 whole entry, looked up): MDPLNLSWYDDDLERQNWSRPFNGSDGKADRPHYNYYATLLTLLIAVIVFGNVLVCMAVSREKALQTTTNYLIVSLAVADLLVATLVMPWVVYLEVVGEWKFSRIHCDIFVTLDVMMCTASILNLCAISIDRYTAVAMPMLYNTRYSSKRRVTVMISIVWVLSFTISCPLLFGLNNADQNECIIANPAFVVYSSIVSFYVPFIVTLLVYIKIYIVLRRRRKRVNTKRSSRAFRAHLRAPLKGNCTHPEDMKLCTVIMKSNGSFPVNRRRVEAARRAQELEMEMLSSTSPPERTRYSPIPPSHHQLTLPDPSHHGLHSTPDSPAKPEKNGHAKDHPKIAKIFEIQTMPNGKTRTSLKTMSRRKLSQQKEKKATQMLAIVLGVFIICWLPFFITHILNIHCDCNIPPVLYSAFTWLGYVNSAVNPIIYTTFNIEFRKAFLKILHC

inhibition, inactive:
O=C(O)c1cc(S(=O)(=O)Nc2ccc3cn[nH]c3c2)ccc1Br -28.4%
Cc1ccc(NC(=O)OCCNC(=O)c2ccncc2)cc1 -36.9%
CC(C)(C)c1ccc(S(=O)(=O)N2CCN(C(=O)c3ccc4c(c3)C(=O)N(Cc3ccncc3)C4=O)CC2)cc1 -6.14%
c1cnc(N2CCN(c3ccc4ccccc4n3)CC2)nc1 -7.91%
COc1ccc(NC(=O)N2CCC(Cc3ccccc3)CC2)cc1 3.66%
CCOC(=O)N1CCN(S(=O)(=O)c2ccc3c(c2)C(C)C(=O)N3)CC1 (configuration not stated) -7.55%
CCN1CCN(C(c2cccnc2)c2cc(Cl)c3cccnc3c2O)CC1 (configuration not stated) 2.31%
CC(CCN1CCN=C1N(C)C)c1ccccc1 (configuration not stated) 8.97%
O=C(Nc1ccccn1)C1CCN(S(=O)(=O)c2ccccc2)CC1 5.14%
CC1(C)CC(=O)C=C(c2ccc(Cl)c(C(F)(F)F)c2)C1 4.19%
Cc1cc(C)cc(NC(=O)C(c2ccccc2)N2CCN(CC(=O)N3CCCC3)CC2)c1 (configuration not stated) 3.24%
CCOCCCNCc1cc(Br)ccc1OCC 6.96%
CC1CCN(C(=O)COC(=O)c2cc(=O)[nH]c3ccccc23)CC1 -0.452%
CC1CCCN(CC(O)COCc2ccccc2)C1 (configuration not stated) 10.7%
CC1Cc2ccccc2N1S(=O)(=O)c1cccc(C(=O)NCC(c2ccco2)N2CCCC2)c1 (configuration not stated) -15%
O=C(CC1SC(N2CCCC2)=NC1=O)Nc1ccc(C(=O)NCCc2ccc(F)cc2)cc1 (configuration not stated) -4.16%
O=C(C(NS(=O)(=O)c1cccc2nsnc12)c1ccccc1)N1CCN(c2ccccc2)CC1 (configuration not stated) 1.2%
O=S(=O)(NCCc1ccccn1)c1cc(Cl)cc(Cl)c1O 0.268%
COCCn1cnnc1SCC(=O)Nc1cccc(S(=O)(=O)N2CCCCC2)c1 3.75%
CC(=O)Nc1ccc(NC(=O)C(NS(=O)(=O)c2ccc3c(c2)OCCO3)C(C)C)cc1 (configuration not stated) -6.92%
Cc1ccc(CC(=O)N(C)CC(=O)N(CC(C)C)c2c(N)n(CC(C)C)c(=O)[nH]c2=O)cc1C 15%
CC(=O)NC12CC3CC(C1)CC(C(=O)N1CCN(C(=O)c4ccco4)CC1)(C3)C2 -36.2%
C=CCN(c1ccc(C(=O)Nc2cc(C)cc(C)c2)cc1)S(C)(=O)=O -5.69%
CC1CC(C)CN(C/C=C/c2ccccc2[N+](=O)[O-])C1 (configuration not stated) 7.28%
CCC1(CC)NC(=O)N(CC(=O)OCC(=O)c2cc(C)c(C)cc2C)C1=O -22.9%
CC(NC(=O)c1cc(-c2ccccc2)on1)c1ccccc1 (configuration not stated) 11.6%
CC(C#N)(NC(=O)CN1CCN(S(=O)(=O)c2cc(C(F)(F)F)ccc2Cl)CC1)C1CC1 (configuration not stated) 12.9%
CC(=O)Nc1ccc(SCC(=O)Nc2ccccc2Oc2ccccc2)cc1 -7.41%
O=C(NNC(=O)c1ccc(-n2cncn2)c([N+](=O)[O-])c1)c1ccccc1 1.81%
COC(=O)c1ccc(-c2c(-c3ccccc3)ncc3cc(OC)c(OC)cc23)cc1 -1.67%
N#CCCN(C(=O)COC(=O)C1CCN(c2ccc(C(F)(F)F)cn2)CC1)c1ccc(F)cc1 5.59%
Cc1cc(C)c(S(=O)(=O)N2CCC(C(=O)OCc3c(C)noc3C)CC2)c(C)c1 7.04%
CCOC(=O)C(=O)Nc1nc(-c2ccccc2)c(CC)s1 8.31%
COC(=O)Cc1[nH]n(-c2nc3ccccc3s2)c(=O)c1C(C)=Nc1ccc(OC)cc1 12.5%
CC(C)(C)n1ncc2c(=O)n(Cc3c(Cl)cccc3Br)cnc21 -6.49%
O=C(N[C@@H](Cc1c[nH]c2ccccc12)C(=O)O)OCC1c2ccccc2-c2ccccc21 5.76%
Cc1cc(C(=O)OCC(=O)Nc2ccccc2Cl)c(C)o1 3.84%
CC(O)CNCCOc1cccc(Oc2ccccc2)c1 (configuration not stated) -19.3%
Cc1ccc(C)c(C(=O)COC(=O)Cn2[nH]c(=O)c3ccccc3c2=O)c1 -1.59%
CC(C)C(=O)Nc1cccc(NC(=S)NC(=O)C(c2ccccc2)c2ccccc2)c1 -3.17%
CC(NC(=O)c1ccc(S(=O)(=O)Nc2ccccc2)cc1)c1ccc(S(N)(=O)=O)cc1 (configuration not stated) 11.4%
O=C(Nc1cc(S(=O)(=O)N2CCOCC2)ccc1OCC(F)(F)F)c1ccc(N2CCCC2=O)cc1 -14.2%
CN(C(=O)CSc1nnc(-c2ccc3c(c2)OCO3)o1)C1CCS(=O)(=O)C1 (configuration not stated) 8.68%
CCCCN(C(=O)C(CCSC)N1C(=O)c2ccccc2C1=O)c1c(N)n(CCC)c(=O)[nH]c1=O (configuration not stated) -4.67%
c1ccc(COc2nsnc2N2CCOCC2)cc1 -11.6%
O=C(c1ccncc1)N1CCN(S(=O)(=O)c2cccc([N+](=O)[O-])c2)CC1 4.87%
CCCC(=O)Nc1ncnc2c1ncn2[C@@H]1O[C@@H]2OP(=O)(O)OC[C@H]2[C@H]1OC(=O)CCC -4.97%
CCc1ccccc1NC(=S)N(CCN1CCCCCC1)Cc1ccco1 -0.524%
CCCc1nnc(NC(=O)CN2C(=O)c3ccccc3S2(=O)=O)s1 2.63%
COc1cccc(-c2nn(C)c3sc(C(=O)N4CCN(c5ccccc5)CC4)cc23)c1 -14.9%
CCOC(=O)c1sc2nc(CSc3ccccc3)[nH]c(=O)c2c1C 20.4%
O=C(CCC(=O)c1cccs1)NC1CCCCCC1 -3.48%
OCC[C@H]1C[C@@H](O)[C@H](O)[C@]2(OCCCc3ccccc32)O1 5.04%
Cc1ccsc1C(=O)NCCc1ccco1 11.7%
C/C(=N/NC(=O)CC(=O)N/N=C(\C)c1ccc([N+](=O)[O-])cc1)c1ccc([N+](=O)[O-])cc1 -6.92%
O=C(OCc1nnc(-c2ccccc2)o1)c1cc(=O)[nH]c2ccccc12 6.34%
CCc1ccc(S(=O)(=O)Nc2cc3c(cc2N2CCCCC2)n(C)c(=O)c(=O)n3C)cc1 4.98%
COc1cccc2[nH]c(C(=O)NCCc3ccccc3)cc12 -14.1%
C[C@@H](NC(=O)c1nc[nH]c1C(=O)N1CCN(C(=O)OC(C)(C)C)CC1)c1ccccc1 4.62%
O=C(OCC(=O)N1CCOCC1)c1ccc2ccccc2c1 -1.03%
COc1ccc([N+](=O)[O-])cc1N(CC(O)Cn1nnc2ccccc21)S(=O)(=O)c1ccc(C)cc1 (configuration not stated) 12.1%
CCc1nnc(NC(=O)CCCSc2nc3ccccc3[nH]2)s1 -10.6%
Cc1cc(C(=O)Nc2nnc(C3CC3)s2)c(C)s1 3.85%
CC(=O)c1sc(NC(=O)CCN2C(=O)C3CC=CCC3C2=O)nc1-c1ccccc1 (configuration not stated) -8.46%
Cn1c(CCN2CCCCCC2)nc2cc(NC(=O)Nc3ccccc3)ccc21 0.502%
COc1ccc(C(=O)Oc2ccc(-c3nnco3)cc2)cc1S(=O)(=O)N1CCOCC1 14.7%
Cc1ccc(S(=O)(=O)N2CCOCC2)cc1NC(=O)COC(=O)c1cnccn1 -7.64%
Cc1cccc(Nc2nnc(SCC(=O)c3c(N)n(C4CC4)c(=O)[nH]c3=O)s2)c1C -24.6%
COc1ccc(N2CCN(Cc3ccc(Br)s3)CC2)cc1 -12.7%
CCC(=O)c1ccc(OCC(=O)Nc2ccc(N3CCCCC3)cc2)cc1 19%

inhibition, active:
O=C(NC(=O)c1ccccc1)Nc1ccccc1O 40%
CCCCN(CC(=O)NC(C)(C)C)C(=O)C(=O)Nc1ccc2c(c1)OCCO2 64.1%
OC(COCc1ccco1)CN1CCN(c2ccccc2)CC1 (configuration not stated) 74.4%
CC(C)=C(NC(=O)c1ccccc1)C(=O)N/N=C(\C)c1ccccc1O 62.7%
CCOC(=O)c1c(C)[nH]c(C)c1C(=O)CSc1nc(N)cc(N)n1 49.1%
S=C(Nc1ccc(Br)cc1)NC1CCN(Cc2ccccc2)CC1 109%
CCOC(=O)COc1ccc(Cl)cc1C1NC(=O)NC(C)=C1C(C)=O (configuration not stated) 30.8%
COc1cc(CC(=O)N/N=C/c2ccccc2)c([N+](=O)[O-])cc1OC 77%
COc1ccc(Cl)cc1NC(=O)NC(C)C(C)(C)C (configuration not stated) 34.2%
CS(=O)(=O)N(CC(=O)N1CCCC1)Cc1ccccc1 47.1%
O=C(Nc1ccc(N2CCOCC2)c(Cl)c1)c1ccc(S(=O)(=O)N2CCOCC2)cc1 34.4%
CCC(CC)C(=O)Nc1ccc(S(=O)(=O)Nc2nccs2)cc1 32.1%
Cc1cccc(NC(=O)C2CCCN(C(=O)Nc3ccc(F)cc3)C2)c1C (configuration not stated) 36%
O=C(COC(=O)CCCSc1nc2ccccc2[nH]1)Nc1ccc(Oc2ccccc2)cc1 38.2%
CC(C)(C)C(=O)c1cnc(Nc2ccccc2)s1 32.1%
CN(C)CCOC(=O)C(c1ccccc1)C1(O)CCCC1 (configuration not stated) 58.6%
COc1ccccc1N1CCN(Cc2cc(OC)c3c(c2)OCO3)CC1 85.7%
